The list is not random: actives were taken first. Their share in the collection is about 2.3%.
miR-21 act: qHTS Assay for Modulators of miRNAs and/orActivators of miR-21. HeLa miR-21 FLuc reporter, luciferase, 48 h. Potency, µM (top dose mostly 38.3 µM), for the others: at the highest dose activity change, positive = activation, hits mostly activators. 340,000 tested, under 10 active. AID 2288, 2010;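 note: % of control where 0% means no effect; miR-21 action dims this reporter so a rising signal means less miR-21 action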
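Luminescence from a firefly luciferase reporter carrying a miR-21 binding site downstream, stably expressed under a CMV promoter in HeLa cells that make miR-21 endogenously, reports miRNA modulation after 48 h compound exposure up to approximately 40uM final.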
A549 viability: Nrf2 qHTS screen for inhibitors: counterscreen for cytotoxicity; A549 ARE-Fluc cells, CellTiter-Fluor viability, 18-24 h; Potency, µM (highest dose often 46 µM), for the others: at the top dose activity change, negative = cytotoxicity, hits mostly inhibitors; actives 0.16% (n = 390,000); AID 504648, 2011; note: potency is the fitted concentration of half-maximal effect; % is set by controls: 0 for no effect and ±100 for the full control effect
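A549 ARE-Fluc cells in 5% FBS OPTI-MEM, 5000 cells/well, rested 2 h then exposed to compounds in concentration-response for 18-24 h at 37 °C. Viability by CellTiter-Fluor fluorescence (Ex 405/Em 525) after 30 min; luciferase luminescence (BugLite, 15 min, RT) read afterwards.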
Nrf2 block: Nrf2 qHTS screen for inhibitors | A549 ARE-Fluc reporter, luciferase luminescence, 18-24 h | Potency, µM (highest dose often 46 µM), for inactives: top-dose activity change, negative = inhibition, actives largely listed as inhibitors | actives 2.1% (n = 360,000) | AID 504444, 2011; note: potency is the fitted concentration of half-maximal effect; % is set by controls: 0 for no effect and ±100 for the full control effect; nearly all actives have a fitted effect of over 60% in size
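Cells were seeded and rested 2 h, then exposed to compounds for 18-24 h. CellTiter-Fluor was read first as a viability measure. BugLite was added 15 min before the final luminescent read of ARE-luciferase activity in A549 cells.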
Mito fusion yeast: qHTS Assay for Small Molecule Inhibitors of Mitochondrial Division or Activators of Mitochondrial Fusion. Potency, µM (top dose mostly 46.1 µM), for the others: at the top dose growth rescue (activation), actives largely listed as activators. S. cerevisiae fusion-defective mutant growth rescue, CellTiterGlo 48 h. actives 0.23% (n = 320,000); note: potency is the fitted concentration of half-maximal effect; % of control where 0% means no effect; nearly all actives have a fitted effect of over 45% in size
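Compounds are tested for their ability to restore growth of mitochondrial fusion-defective yeast strains at non-permissive 37C in YPEG medium over 48 hours. Viability is quantified by luciferase luminescence.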
Nrf2 activator: qHTS of Nrf2 Activators | actives 0.31% (n = 410,000) | AREc32 ARE-luciferase reporter (MCF7-derived line), luminescence, 24 h | Potency, µM (doses to about 46.1 µM), for the others: top-dose activation, most hits filed as activators | AID 624171, 2012; note: potency is the fitted concentration of half-maximal effect; % of control where 0% means no effect; nearly all actives have a fitted effect of over 65% in size
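Cells of the AREc32 ARE-luciferase line are plated in OPTI-MEM containing 5% FBS and left overnight at 37 deg C. Compounds are pinned in, incubation continues 24 hr, and firefly luciferase signal is then measured.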
* hit, by the source's call; ? = inconclusive; · = no result shown; [ ] = dose if it differs, or a comment. Calls come from the whole dose curve; as a rule, active = well fitted curve in the direction sought with a large enough effect; inconclusive = small, poorly fitted or top-dose-only effect, or another doubt; inactive = no such curve, though single readings can be large; an effect the other way counts as inactive or inconclusive.

SMILES | miR-21 act | A549 viability | Nrf2 block | Mito fusion yeast | Nrf2 activator
O=C(O)c1ccc2c(c1)C(=O)N([C@]1(C(=O)O)CC1c1ccccc1)C2=O (stereo partly drawn) | · | -3% | 10% | -4% | ·
CCc1sc(-c2cc3cccc(OC)c3oc2=O)nc1-c1ccccc1 | · | -2% | 4% | · | ·
COc1ccc(CN(Cc2ccccc2)S(=O)(=O)c2ccccc2)cc1COc1ccc(NC(C)=O)cc1 | · | -8% | 16% | · | ·
c1ccc(-c2c[n+]3c(n2-c2ccccc2)CCC3)cc1 | 20% | -10% | ? | 2% | 0%
CCc1ccc2occ(CC(=O)Nc3sc4c(c3C(=O)NCCOC)CCCC4)c2c1 | -10% | -2% | -6% | · | -1%
O=C(CCS(=O)(=O)c1ccc(F)cc1)Nc1nc(-c2ccccn2)cs1 | 20% | -3% | 5% | 4% | ?
O=C1CCc2cc(S(=O)(=O)Nc3ccccc3-c3ccccc3)ccc2N1 | · | 1% | -8% | · | ·
C#CCn1c(=NC(=O)c2ccc(S(=O)(=O)N3CCc4ccccc4C3)cc2)sc2cc(S(N)(=O)=O)ccc21 | -1% | 5.2µM* | 3.3µM* | -12% | -2%
C#Cc1nc(Nc2cccc(Cl)c2)nc(NC2CCCC2)n1 | · | -8% | ? | · | ·
Cc1ccc(S(=O)(=O)N2CCN(C(=O)c3cc(S(=O)(=O)N4CCOCC4)ccc3Cl)CC2)c(C)c1 | · | -4% | 21µM* | · | 0%
CCCCC(O)C(=O)Nc1cc(C(F)(F)F)ccc1Cl (stereo not drawn) | · | 2% | 14% | · | ·
O=C(CSc1nccc(-c2cccs2)n1)Nc1ccc(F)c(Cl)c1 | 3% | -1% | ? | 14% | 7.9µM*
Cc1ccc(CSC(Nc2ccc(F)cc2)=C(C#N)C#N)cc1 | ? | ? | 21µM* | 2% | 26%
CCCCN(CCCC)S(=O)(=O)c1ccc(C(=O)Nc2nnc(CSC)o2)cc1 | -1% | -24% | 7.3µM* | -6% | 0%
Cc1ccn2c(NC3CCCCC3)c(-c3ccc(C)o3)nc2c1 | · | -7% | 1% | · | ·
COC(=O)CCN(c1ccccc1)C(CNS(=O)(=O)c1ccccc1)c1ccccc1 (stereo not drawn) | ? | 3% | ? | · | 7%
O=S(=O)(c1ccccc1)c1nnn2c1nc(NC1CCN(Cc3ccccc3)CC1)c1cc(Cl)ccc12 | 1% | ? | 6.5µM* | 22% | -1%
COc1cc(SC)ccc1C(=O)N1CCC(Cc2ccccc2)CC1 | · | · | · | 21µM* | ·
CS(=O)(=O)N1CCc2cc(-c3csc(NCC4CCCO4)n3)ccc21 (stereo not drawn) | -10% | 11% | ? | -3% | 8%
N#Cc1c(Cl)cccc1Oc1ccc([S+](=O)([O-])N2CCN([S+](=O)([O-])c3c(F)cccc3F)CC2)cc1 | · | 1% | 4% | · | ·
CCCCCCSc1ccc([C@H]2N[C@@](C)(C(=O)OC)[C@H]3C(=O)N(C)C(=O)[C@@H]23)cc1 | · | 0% | 26µM* | 21% | -1%
CCN(CC)CCNC(=O)CSc1nc2nc(C)c(Cc3ccccc3)c(C)n2n1 | -3% | 0% | -2%[9.27 µM] | · | 0%
O=C(COc1ccc(Cl)cc1)Nc1ccc(N2CCN(C(=O)c3ccco3)CC2)cc1 | 24% | -1% | 23µM* | 0% | 0%
COc1ccc(-c2onc(C)c2C)cc1S(=O)(=O)N(C)Cc1ccccc1 | 28% | 0% | 18µM* | · | 1%
CC1CCN(Cc2c(C(=O)N/N=C/c3ccc(OC(C)C)cc3)nnn2-c2nonc2N)CC1 | 1% | ? | 23µM* | -15% | 4%
SMILES | miR-21 act | A549 viability | Nrf2 block | Mito fusion yeast | Nrf2 activator
C=C(C)n1c(=O)n(Cc2ccccc2C)c2ccccc21 | -15% | 8% | 2% | 5% | 0%
Nc1nonc1C(=O)NCCNc1ccc([N+](=O)[O-])cn1 | 5% | 2% | 13% | -2% | 1%
Fc1ccccc1N1CCN(C(c2ccccn2)c2nnnn2C2CCCCC2)CC1 (stereo not drawn) | -4% | -6% | 1% | 13µM* | 0%
O=S(=O)(c1ccc(NC(=S)N/N=C/c2c3ccccc3cc3ccccc23)cc1)N1CCOCC1 | ? | -7% | 9.2µM* | 5% | 5%
COc1ccc(C2=Nn3c(nnc3-c3ccc(OC)cc3OC)SC2)c(OC)c1 | · | -10% | 8% | · | ·
O=C(NNc1nc(-c2ccccc2)cs1)c1ccc(F)cc1 | 29% | -2% | 1% | 8% | 0%
O=C(Nc1cccc(Cl)c1)c1cc(-c2ccco2)on1 | -8% | -1% | 5% | 19% | 10%
COc1ccc(-c2csc3nc(C)nc(N4CCCCC4)c23)cc1OC | 13% | -1% | -20% | 2%[9.22 µM] | 16µM*
Cc1cc(S(=O)(=O)Nc2ccc(C(=O)O)cc2)c(C)c(S(=O)(=O)c2ccc(Cl)cc2)c1 | -1% | 0% | ? | · | 1%
CCOC(=O)[C@H]1[C@H]2COc3ccc(Cl)cc3[C@@H]2N2C(=O)c3ccc(F)cc3NC(=O)[C@@]12C | · | -8% | 23µM* | ? | 3%
CCc1cccc(CC)c1NC(=S)NCCc1c(C)[nH]c2ccc(C)cc12 | 22% | -17% | 16µM* | 14% | -2%
Cc1c(P(=S)(c2ccccc2)c2ccccc2)c2ccccc2n1CCCc1ccccc1 | · | 4% | 5% | · | ·
CC(=O)Nc1cccc(C(=O)/C=C/c2ccc(F)cc2)c1 | ? | 3% | -4% | -2% | -1%
CC(C)C(=O)Nc1ccc(COc2ccccc2CN(Cc2ccccc2)C(=O)OC(C)(C)C)cc1 | · | -1% | ? | · | 4%
c1ccc(CCSc2ncnc3nc[nH]c23)cc1 | -30% | -14% | ? | 18µM* | 3%
CCC(O)(CC)C(=O)NN(C(=O)CCl)c1ccccc1 | 16% | -4% | ? | -7% | ?
CC[n+]1ccccc1/C=C/c1ccc(N(C)C)cc1 | ? | 10µM* | 5.8µM* | 6% | 2%
CCOC(=O)c1ccccc1NC(=O)CSc1nnc(CC)n2c1cc1occc12 | 2% | -1% | 7% | · | 4%
Cc1nnc(N2CCC(C(=O)NCc3ccc(F)cc3)CC2)c2nn(-c3ccc(Cl)cc3)c(C)c12 | -9% | 4% | 23% | · | 4%
CC(=O)OCC(=O)[C@@]12OC(C)(C)O[C@@H]1CC1C3C[C@H](F)C4=CC(=O)C=CC4(C)[C@@]3(F)C(O)CC12C (stereo partly drawn) | · | -9% | ? | 2% | 1%
N#Cc1c(-c2ccco2)cc(-c2ccccc2)[nH]c1=O | 2% | 1% | -54% | -1% | 2.5µM*
COc1ccc(OC)c(NC(=O)CSC2=Nc3ccccc3C3=NC(CC(=O)NCc4ccc5c(c4)OCO5)C(=O)N23)c1 (stereo not drawn) | 6% | 1% | · | · | 3%
Cc1ccc(S(=O)(=O)N2CCN(C(=O)c3ccc(COc4ccccc4)o3)CC2)cc1 | · | -4% | 23µM* | 19% | 0%

Source: PubChem
